Results: PubChem BioAssay AID2557 (NMMLSC, 2010)
Values joined by “and” are separate entries in the source; they are usually repeats but may differ in a detail not shown here. Identical values can stand only once. Out of some 330,000 compounds screened, about 650 (0.2%) were called active. Rule as the data show it: active = inhibition above about 50%; inactive = the rest. Many of the other results were omitted from the sample, so actives are more common in it than they were. A structure can be active in one record and inactive in another.

Target: Integrin alpha-4 (Homo sapiens) (UniProt P13612)
Assay: inhibition in human VLA-4 binding assay, primary screen, VLA-4 allosteric modulator project, MLPCN library, flow cytometry, VLA-4 expressing cells (AID 2557)
Conditions: ligand binding flow cytometry, stronger effect = higher value, about 7 µM as worked out from the volumes in the protocol

Integrin alpha-4 (Homo sapiens), sequence (P13612 whole entry, looked up): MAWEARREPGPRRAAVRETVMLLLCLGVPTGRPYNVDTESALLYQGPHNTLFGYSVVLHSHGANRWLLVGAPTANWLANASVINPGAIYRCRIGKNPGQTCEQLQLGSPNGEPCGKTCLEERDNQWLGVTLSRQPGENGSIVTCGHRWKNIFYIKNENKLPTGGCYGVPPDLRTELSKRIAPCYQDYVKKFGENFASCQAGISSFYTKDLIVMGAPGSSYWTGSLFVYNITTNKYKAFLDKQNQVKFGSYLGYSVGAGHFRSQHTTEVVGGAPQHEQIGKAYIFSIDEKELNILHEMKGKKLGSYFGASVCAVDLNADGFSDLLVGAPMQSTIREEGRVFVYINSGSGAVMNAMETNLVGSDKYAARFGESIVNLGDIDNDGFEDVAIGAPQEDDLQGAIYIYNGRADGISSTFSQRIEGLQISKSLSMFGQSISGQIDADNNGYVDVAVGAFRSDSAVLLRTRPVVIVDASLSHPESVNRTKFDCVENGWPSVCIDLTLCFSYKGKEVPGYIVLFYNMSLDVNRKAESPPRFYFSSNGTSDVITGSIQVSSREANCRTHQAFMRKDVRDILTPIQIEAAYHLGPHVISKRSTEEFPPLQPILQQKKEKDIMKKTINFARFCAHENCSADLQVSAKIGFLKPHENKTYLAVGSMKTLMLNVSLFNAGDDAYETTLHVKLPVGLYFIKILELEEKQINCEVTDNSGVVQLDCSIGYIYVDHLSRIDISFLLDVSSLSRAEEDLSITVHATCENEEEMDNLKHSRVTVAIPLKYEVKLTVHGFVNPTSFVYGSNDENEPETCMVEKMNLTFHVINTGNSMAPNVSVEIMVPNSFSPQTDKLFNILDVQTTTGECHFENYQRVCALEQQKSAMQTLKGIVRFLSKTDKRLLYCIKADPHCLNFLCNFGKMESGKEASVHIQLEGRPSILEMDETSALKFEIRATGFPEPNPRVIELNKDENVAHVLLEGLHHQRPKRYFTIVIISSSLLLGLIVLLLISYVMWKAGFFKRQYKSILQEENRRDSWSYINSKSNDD

inhibition, active:
COc1cccc(-c2cccc(NC(=O)C3CCN(C4CCC4)CC3)c2)c1 58.8%
CSc1nc(-c2ccco2)nn1C(=O)CCc1ccccc1 54%
Cc1cnc(NC(=O)C2CCCC2)s1 92.5%
CC(=O)NC12CC3CC(C1)CC(C(=O)N1CCN(S(=O)(=O)c4cccs4)CC1)(C3)C2 49.5%
Cc1c(CN2CCC(CO)(CCOc3ccccc3)CC2)[nH]c2ccc(Cl)cc12 54.3%
CCOC(=O)c1ccc(N2C(=O)CC(N3CC(C)OC(C)C3)C2=O)cc1 (stereo not drawn) 108%
CCc1ccc2c(c1)C1(NN=C(c3ccccc3)S1)C(=O)N2 (stereo not drawn) 92.2%
CC(=O)N1CCc2cc(S(=O)(=O)Nc3ccccc3N3CCN(C)CC3)ccc21 54%
CC(C)(C)NC(=O)NC(=O)COC(=O)Cn1c(C(F)(F)F)nc2ccccc21 60.1%

inhibition, inactive:
CC1(C)S[C@@H]2[C@H](NC(=O)COc3ccccc3)C(=O)N2C1C(=O)OCc1ccccc1 (stereo partly drawn) -9.56%
O=C(COC(=O)c1ccco1)NCc1ccc(Cl)cc1 5.08%
O=C(CN1CCSCC1)N/N=C/c1ccc(F)cc1 -0.98%
Cc1ccc(-c2cc(N)on2)cc1 19.5%
CC(C)(C)C(=O)Cn1c(NCCO)nc2ccccc21 -16.2%
O=C(CN(C(=O)c1nsc(Cl)c1Cl)c1cccc(F)c1)NC1CCCC1 5.34%
O=C(Nc1cccc(-c2cccc(Cl)c2)c1)C1CCN(C2CCC2)CC1 3.72%
COCCOC(=O)C1=C(C)NC(=O)NC1c1ccc(Cl)cc1 (stereo not drawn) 0.04%
Cc1cccc(N(CC(O)CN(C)C)S(=O)(=O)c2ccccc2)c1 (stereo not drawn) 2.19%
O=C(c1cc2ccccc2o1)N1CCN(S(=O)(=O)c2ccc(Cl)s2)CC1 2.54%
O=C1NC2(CCCCC2)N=C1c1ccccc1 7.05%
CCOCCCN(C(=O)Cn1nnc(-c2ccc(OC)c(OC)c2)n1)C(CC)C(=O)NC1CCCC1 (stereo not drawn) 4.18%
Brc1cc(Br)c(Oc2cc(Br)c(Br)cc2Br)cc1Br 11.2%
CCO[C@H]1OC(C(=O)NCc2ccccc2)=C[C@@H](c2coc3ccccc3c2=O)[C@@H]1CCCO -1.21%
Cc1ccc(N(CC(O)CN2CCCC2)S(=O)(=O)c2ccccc2)cc1 (stereo not drawn) 4.52%
CCOP(=O)(OCC)C(Nc1ccc([N+](=O)[O-])cc1)c1ccc(Cl)cc1 (stereo not drawn) -0.81%
Cc1cc(C(=O)OCC(=O)Nc2ccccc2Cl)c(C)o1 -2.15%
O=C(O)CSCC(=O)Nc1ccc(C(F)(F)F)cc1 4.49%
CCN(CC(=O)Nc1c(F)cccc1F)C(=O)c1ccc(-c2ccccc2)cc1 -6.8%
COc1cc(OC)cc(C(=O)NCC(=O)N2CCCCCCC2)c1 2.18%
CCOc1cc(NC(=S)NCCCN(C)C)c(OCC)cc1NC(=O)C1CC1 -0.39%
O=C(CSc1ncnc2sccc12)NC1CCS(=O)(=O)C1 (stereo not drawn) 6.26%
Cc1nn(Cc2ccc(F)cc2)c(C)c1NC(=O)c1cccnc1Cl 12.2%
CC(=O)n1cc([C@H]2C=C(C(=O)N3CCOCC3)O[C@@H](OCc3ccc(CO)cc3)C2)c2ccccc21 -20.8%
Cc1nnc(SCC(=O)Nn2cnnc2)s1 -1.38%
O=C(CCS(=O)(=O)c1ccc(Br)cc1)NCCc1ccc(Cl)cc1 -4%
COc1cc(C(C(=O)NC2CCCC2)N(C(=O)c2ccco2)c2ccccc2C(C)=O)cc(OC)c1OC (stereo not drawn) -1.99%
Cc1cc(C(=O)NNC(=S)NC(C)c2ccccc2)cs1 (stereo not drawn) 6.13%
COC(=O)N/N=C/c1cn(CCCOc2ccc(C)cc2)c2ccccc12 1.98%
O=C(NC(=S)Nc1ccccc1C(=O)O)c1ccc(-c2ccc(Br)cc2)o1 -8.29%
O=C(COC(=O)c1ccccc1O)NCc1ccco1 -3.83%
COc1cccc(N2C(=O)CC(N3CCN(S(=O)(=O)c4ccccc4)CC3)C2=O)c1 (stereo not drawn) 12.7%
Cc1ccc(NC(=O)OCCNC(=O)c2ccncc2)cc1 -1.13%
OCC[C@H]1C[C@H](O)[C@@H](O)[C@]2(CCc3ccccc3O2)O1 -21%
Cc1cc(C(=O)NNS(=O)(=O)c2ccccc2C(F)(F)F)nn1C(C)(C)C 2.36%
Cc1[nH]c2ccccc2c1SCC(=O)Nc1nccs1 4.64%
Cc1cccc(C)c1N1CCN(S(=O)(=O)N2CCCCC2)CC1 -7.93%
COc1cccc(N(C(=O)c2snc(C(N)=O)c2N)C(C(=O)NCC2CCCO2)c2c[nH]c3ccccc23)c1 (stereo not drawn) -8.82%
Cc1ccc2nc(SCc3cn4c(C)cc(C)nc4n3)[nH]c2c1 9.58%
Cc1noc(C)c1CSCC(=O)N(CCC(C)C)c1c(N)n(Cc2ccccc2)c(=O)[nH]c1=O -2.16%
O=C(Nc1ccc(F)c(Cl)c1)C1CCN(S(=O)(=O)c2cccnc2)CC1 12.9%
Cc1cc(C)nc(Nc2n[nH]c(-c3ccccc3N)n2)n1 2.65%
Cc1cccc(CN2CCC(n3nccc3NC(=O)c3ccccc3C)CC2)n1 -1.23%
CC1(C)CC(=O)C(N=Nc2c(F)cccc2F)=C(O)C1 6.6%
CCOC(=O)c1ccc(N2C(=O)CC(N3CCC(C(=O)OCC)CC3)C2=O)cc1 (stereo not drawn) 24.6%
COc1ccc(-c2cc(C(=O)N3CCN(Cc4ccc5c(c4)OCO5)CC3)on2)cc1OC 4.54%
CC(C)C[C@@H](CO)N1CCN(Cc2ccc(O)cc2)CCC1=O 25.2%
COc1cccc(NC(=O)Nc2nnc(N3CCCCC3C)s2)c1 (stereo not drawn) -3.47%
Cc1ccc(OCC(=O)NNC(=S)NCc2ccccc2)cc1 -4.04%
COc1cccc(C2=CC(=O)C[C@H](c3ccc(F)cc3)C2)c1OC 0%
CNC1(c2nnnn2-c2c(C)cccc2C)CCOC(C)(C)C1 (stereo not drawn) -0.18%
CCOc1cc(C(=S)N2CCOCC2)ccc1OS(=O)(=O)c1ccc(Br)cc1 6.18%
O=C(COc1ccc(Cl)cc1)Nc1ccc2c(c1)OCO2 14.3%
COCCCn1c(-c2cccs2)nc2nc3ccccc3nc21 -3.42%
CC1(C)S[C@@H]2[C@H](N=CN3CCCCCC3)C(=O)N2[C@H]1C(=O)O 4.34%
COc1ccccc1CNC(=O)c1ccc(Cl)c(S(=O)(=O)N2CCCC2)c1 4.64%
O=C(Nc1nc(-c2ccco2)c(-c2ccco2)s1)c1ccco1 -14.9%
CCOC(=O)NC(=O)CSc1nnc(SCCC(=O)O)s1 -3.59%
CC(C)Cn1cnc2c1c(=O)n(CC(O)c1ccccc1)c(=O)n2CC(C)C (stereo not drawn) -0.03%
Cc1ccc(SCC(=O)Nc2ncc(C)s2)cc1 -0.13%
CCc1ccc(NC(=O)Cn2nc(C)c([N+](=O)[O-])c2C)cc1 -5.52%
O=C(Nc1ccc(Br)cc1)C1CCC(=O)N1Cc1ccccc1Cl (stereo not drawn) 28.5%
O=C(c1cccnc1)N1CCN(S(=O)(=O)c2cccs2)CC1 0.7%
Cc1sc2ncnc(Sc3nc4ccccc4s3)c2c1C 8.09%
Cc1cc(C)nc(/N=C2\NC(=O)CC(C(=O)O)N2c2ccc(Cl)cc2Cl)n1 (stereo not drawn) -2.34%
Cc1ccc(NC(=O)Nc2cccnc2)cc1 2.64%
CC[C@@H]1CCCCc2ccccc2[C@@H](C(=O)C[C@H](O)CC(C)=O)OC1=O -25.7%
Cc1ccc(N(C(=O)CNC(=O)c2ccco2)C(C(=O)NC2CCCC2)c2ccncc2)cc1 (stereo not drawn) -11.3%
Cc1cc(NC(=O)COC(=O)/C=C/c2ccc(C)o2)no1 4.12%
CCOC(=O)C1(CCOc2ccccc2)CCN(Cc2cc(OC)c(O)cc2Cl)CC1 7.42%
N#C/C(=C/c1ccc(Cl)cc1)NC(=O)c1ccccc1 -2.66%
C=CCSc1nnc2c(n1)-c1cccc3cccc-2c13 -4.2%
COC(=O)[C@@H]1C[C@H]2CC[C@H](O)C[C@H]2N1Cc1ccc(N2CCN(C)CC2)cc1 -1.75%
CC1=C(C(N)=O)C(c2ccc(F)cc2)n2nc(CCCO)nc2N1 (stereo not drawn) -3.48%
CCCNS(=O)(=O)c1ccc2c(c1)CCCN2C(C)=O 9.08%
Cc1nc(NC(=O)C2CCCCC2)sc1C 3.52%
CCN(CC(=O)Nc1c(F)cccc1F)C(=O)c1ccc(S(=O)(=O)N2CCCCC2)cc1 -0.6%
COc1ccc(Nc2cc(Sc3ccc(OC)cc3)ncn2)cc1 4.33%
O=C(CN(C(=O)CNC(=O)c1cccs1)c1cccc(F)c1)NC1CCCCC1 5.25%
Cn1cnc2c1c(=O)n(Cc1ccccc1C#N)c(=O)n2C 0.49%
COC(=O)c1cc(NS(=O)(=O)c2ccc3c(c2)c(=O)n(C)c(=O)n3C)cc(C(=O)OC)c1 -0.04%
Cc1ccc(C)c(N2CCN(C(=O)CCc3nc4ccccc4[nH]3)CC2)c1 8.4%
Cc1nn(CC(=O)Nc2ccc(N(C)C)cc2)c(C)c1[N+](=O)[O-] -13.4%

inhibition, 5.73% (inactive) and 56.2% (active):
CC1(C)SC2C(NC(=O)COc3ccccc3)C(=O)N2C1C(=O)O (stereo not drawn)
